Values without a mark were called inactive. Records with an inconclusive call do not appear. A call without a number means that no potency is given here. The source made the active and inactive calls. Unless noted, calls follow the shape of the dose curve; as a rule, active = well fitted curve in the direction sought with a large enough effect in the repeat runs; inconclusive = weak or mixed curves; inactive = no such curve, though single readings can be large; an effect the other way counts as inactive or inconclusive.
How the values were obtained:
[1] = qHTS RealTime-Glo MT Cell Viability Assay in HEK293 cells - 0 hour (AID 1224880); also: top concentration of the series differs between compounds; nearly all actives have a fitted effect of over 45% in size
Outline: (§1)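 Nonlytic bioluminescent viability monitoring. HEK293 at 600 cells/well with reagent; 5 h settle; compound transfer by pintool; plates held at 37 C and read at set time points.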

[2] = A CellTox Green Cytotoxicity Assay to monitor cytotoxicity in HEK293 cells - 32 hour (AID 1224881); also: nearly all actives have a fitted effect of over 40% in size
Outline: (§2)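 Cytotoxicity was tracked continuously in HEK293 cells by a DNA-binding dye excluded from viable cells. Compounds were transferred in DMSO 5 h after seeding; fluorescence was recorded at intervals up to 40 h.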

[3] = A CellTox Green Cytotoxicity Assay to monitor cytotoxicity in HepG2 cells - 0 hour (AID 1224882); also: nearly all actives have a fitted effect of over 35% in size
Outline: (§3)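 Real-time, homogeneous cytotoxicity readout: dead-cell DNA staining by CellTox Green in HepG2 monolayers, fluorescence measured at timed intervals up to 40 h of continuous compound exposure.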

[4] = A CellTox Green Cytotoxicity Assay to monitor cytotoxicity in HepG2 cells - 32 hour (AID 1224883); also: nearly all actives have a fitted effect of over 50% in size
Outline: as §3

[5] = A CellTox Green Cytotoxicity Assay to monitor cytotoxicity in HEK293 cells - 8 hour (AID 1224884); also: nearly all actives have a fitted effect of over 35% in size
Outline: as §2

[6] = qHTS RealTime-Glo MT Cell Viability Assay in HepG2 cells - 16 hour (AID 1224885); also: nearly all actives have a fitted effect of over 50% in size
Outline: (§4)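 Compound treatment began 5 h after plating HepG2 cells (600/well) with NanoLuc luciferase and prosubstrate. Plates stayed at 37 C for 40 h; luminescence was captured at six time points, 0 h through 40 h.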

[7] = qHTS RealTime-Glo MT Cell Viability Assay in HEK293 cells - 24 hour (AID 1224886); also: nearly all actives have a fitted effect of over 50% in size; also: potency is read from the fitted curve at half-maximal effect
Outline: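 Quantitative high-throughput screen of the Tox21 10K library in HEK293: cells and RealTime-Glo reagents plated together, compound added at 5 h, luminescence monitored through 40 h at 37 C.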

[8] = qHTS RealTime-Glo MT Cell Viability Assay in HEK293 cells - 8 hour (AID 1224887); also: top concentration of the series differs between compounds; nearly all actives have a fitted effect of over 50% in size
Outline: as §1

[9] = A CellTox Green Cytotoxicity Assay to monitor cytotoxicity in HEK293 cells - 16 hour (AID 1224888); also: nearly all actives have a fitted effect of over 35% in size
Outline: as §2

[10] = qHTS RealTime-Glo MT Cell Viability Assay in HepG2 cells - 0 hour (AID 1224889); also: nearly all actives have a fitted effect of over 50% in size; also: potency is read from the fitted curve at half-maximal effect
Outline: as §4

[11] = A CellTox Green Cytotoxicity Assay to monitor cytotoxicity in HepG2 cells - 8 hour (AID 1224890); also: nearly all actives have a fitted effect of over 45% in size
Outline: as §3

[12] = qHTS assay to identify small molecule antagonists of the estrogen receptor alpha (ER-alpha) signaling pathway using the BG1 cell line in the presence of 0.1 nM 17-beta-estradiol - cell viability counter screen (AID 1259241); also: nearly all actives have a fitted effect of over 40% in size
Outline: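 The cell line endogenously expresses full-length ER-alpha and carries four EREs driving luciferase. Cells are cultured 5 days hormone-free, treated 22 hr with compounds and 0.1 nM estradiol, then viability is read by fluorescence.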

[13] = qHTS assay to identify small molecule antagonists of the androgen receptor (AR) signaling pathway using the MDA cell line in the presence of 0.5 nM R1881 - cell viability counter screen (AID 1259242); also: nearly all actives have a fitted effect of over 45% in size; also: potency is read from the fitted curve at half-maximal effect
Outline: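 Cytotoxicity toward MDA-kb2 cells is measured by CellTiter-Fluor live-cell protease fluorescence after 16 hr compound exposure at 37C in the presence of 0.5 nM R1881 stimulator.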

[14] = qHTS assay to identify small molecule HDAC inhibitors (AID 1259364); also: top concentration of the series differs between compounds; nearly all actives have a fitted effect of over 45% in size
Outline: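 Homogeneous cell-based luminescent assay of endogenous class I/II HDAC activity; HCT-116 cells, 2 h compound exposure, 30 min HDAC-Glo development at RT.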

[15] = qHTS assay to identify small molecule HDAC inhibitors - cell viability counter screen (AID 1259365)
Outline: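 Viability readout: CellTiter-Glo luminescence. Wild-type HCT-116 cells, 2hr compound treatment following overnight attachment at 37 C.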

[16] = qHTS assay to identify small molecule agonists of the sonic hedgehog signaling (Shh) pathway - cell viability counter screen (AID 1259366); also: nearly all actives have a fitted effect of over 50% in size
Outline: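 Viability measured fluorometrically (CellTiter-Fluor, 1hr, 37C) in 3T3 Gli1-Luc reporter cells after 23hr compound exposure within a 24hr incubation at 37C/5% CO2.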

[17] = qHTS assay to identify small molecule antagonists of the sonic hedgehog signaling (Shh) pathway - cell viability counter screen (AID 1259367); also: nearly all actives have a fitted effect of over 55% in size
Outline: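 NIH/3T3-derived Gli1-Luc reporter cells, 2,000/well, plated 4 hr before compound addition, then stimulated with conditioned medium for 24 hr at 37C. Viability measured in the same wells by CellTiter-Fluor fluorescence, reagent added at 23 hr for 1 hr.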

[18] = target: Androgen receptor (Homo sapiens) (UniProt P10275); assay: qHTS assay to identify small molecule antagonists of the androgen receptor (AR) signaling pathway using the MDA cell line in the presence of 0.5 nM R1881 (AID 1259243); also: nearly all actives have a fitted effect of over 50% in size
Outline: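 Steps: seed MDA-kb2 cells, incubate 5 hr at 37C; pin-transfer compounds in DMSO; add R1881 to 0.5 nM final; incubate 16 hr; add ONE-Glo, wait 30 min at room temperature; read luminescence.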

[19] = target: Estrogen receptor (Homo sapiens) (UniProt P03372); assay: qHTS assay to identify small molecule antagonists of the estrogen receptor alpha (ER-alpha) signaling pathway using the BG1 cell line in the presence of 0.1 nM 17-beta-estradiol (AID 1259244); also: nearly all actives have a fitted effect of over 50% in size
Outline: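 After 5 days in hormone-depleted medium (charcoal-stripped serum, no phenol red), VM7Luc4E2 cells were seeded, incubated 24 h, then co-treated with compound and 0.1 nM (final) estradiol for 22 h before luminescence detection.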

[20] = qHTS assay to identify small molecule phospholipidosis (PLD) inducers (AID 1259344; active = well fitted curve in the direction sought with a large enough effect; an effect the other way counts as inactive or inconclusive)
Outline: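 HepG2 cells, 900/well, treated with compound plus LipidTOX Red for 24 h at 37 C; amiodarone positive and DMSO negative controls. Fixed with paraformaldehyde/Hoechst, then high-content imaging scored LipidTOX pit count and integrated intensity per well and per cell.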

Sequence of Androgen receptor (Homo sapiens) (P10275 whole entry, looked up): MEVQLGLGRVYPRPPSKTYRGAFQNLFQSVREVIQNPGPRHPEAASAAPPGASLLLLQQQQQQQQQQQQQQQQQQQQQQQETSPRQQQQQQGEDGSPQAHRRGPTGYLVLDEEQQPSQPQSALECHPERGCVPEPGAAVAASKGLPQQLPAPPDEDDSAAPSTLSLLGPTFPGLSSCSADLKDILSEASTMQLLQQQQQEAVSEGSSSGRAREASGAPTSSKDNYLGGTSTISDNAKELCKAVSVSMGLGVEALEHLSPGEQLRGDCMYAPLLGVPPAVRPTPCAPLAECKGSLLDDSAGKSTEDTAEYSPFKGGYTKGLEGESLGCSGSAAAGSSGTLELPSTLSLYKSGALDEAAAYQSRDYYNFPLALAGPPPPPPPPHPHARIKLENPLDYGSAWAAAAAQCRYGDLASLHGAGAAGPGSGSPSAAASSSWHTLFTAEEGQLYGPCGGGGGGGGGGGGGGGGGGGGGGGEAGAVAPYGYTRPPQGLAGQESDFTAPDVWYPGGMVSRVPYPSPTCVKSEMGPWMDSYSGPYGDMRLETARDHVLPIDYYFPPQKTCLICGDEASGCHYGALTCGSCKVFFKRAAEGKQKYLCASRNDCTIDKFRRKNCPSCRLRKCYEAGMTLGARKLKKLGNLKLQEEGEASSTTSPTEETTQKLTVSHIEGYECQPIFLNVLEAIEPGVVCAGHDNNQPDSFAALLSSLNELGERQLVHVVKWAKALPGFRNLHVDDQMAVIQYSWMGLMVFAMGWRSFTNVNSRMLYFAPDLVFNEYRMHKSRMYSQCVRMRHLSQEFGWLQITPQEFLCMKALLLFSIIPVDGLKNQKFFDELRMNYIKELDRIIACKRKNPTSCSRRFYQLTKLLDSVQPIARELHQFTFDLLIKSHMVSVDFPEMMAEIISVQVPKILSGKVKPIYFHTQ
Sequence of Estrogen receptor (Homo sapiens) (P03372 whole entry, looked up): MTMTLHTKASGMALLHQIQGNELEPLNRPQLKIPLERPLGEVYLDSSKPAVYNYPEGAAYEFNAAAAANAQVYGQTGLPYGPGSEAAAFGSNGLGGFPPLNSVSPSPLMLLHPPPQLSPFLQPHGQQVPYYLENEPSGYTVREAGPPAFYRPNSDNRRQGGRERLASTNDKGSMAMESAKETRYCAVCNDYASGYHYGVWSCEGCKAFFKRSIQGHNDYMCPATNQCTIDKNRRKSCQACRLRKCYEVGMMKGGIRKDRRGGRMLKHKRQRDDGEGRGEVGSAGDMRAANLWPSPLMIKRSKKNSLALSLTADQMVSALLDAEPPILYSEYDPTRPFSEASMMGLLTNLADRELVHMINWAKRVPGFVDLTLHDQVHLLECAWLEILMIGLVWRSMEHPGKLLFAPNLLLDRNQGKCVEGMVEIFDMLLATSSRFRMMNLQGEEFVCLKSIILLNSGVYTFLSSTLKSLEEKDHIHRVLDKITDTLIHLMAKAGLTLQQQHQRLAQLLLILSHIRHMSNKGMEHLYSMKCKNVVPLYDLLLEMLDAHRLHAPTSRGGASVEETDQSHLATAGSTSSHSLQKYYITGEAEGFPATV

Row | SMILES | Potency [1] | Potency [2] | Potency [3] | Potency [4] | Potency [5] | Potency [6] | Potency [7] | Potency [8] | Potency [9] | Potency [10] | Potency [11] | Potency [12] | Potency [13] | Potency [14] | Potency [15] | Potency [16] | Potency [17] | Potency [18] | Potency [19] | outcome [20]
1 | Fc1c(F)c(F)c(Br)c(F)c1F | inactive | inactive | inactive | inactive | inactive | inactive | inactive | inactive | inactive | inactive | inactive | inactive | inactive | inactive | inactive | inactive | inactive |  |  | 
2 | CC(=O)Nc1ccccc1C | inactive | inactive | inactive | inactive | inactive | inactive | inactive | inactive | inactive | inactive | inactive | inactive | inactive | inactive | inactive | inactive | inactive |  |  | 
3 | C[C@]12CCC(=O)C=C1C=C[C@@H]1[C@@H]2CC[C@@]2(C)[C@H]1CC[C@@]21CCC(=O)O1 | inactive | inactive | inactive | inactive | inactive | inactive | inactive | inactive | inactive | 7.56 µM (active) | inactive | inactive | inactive | inactive | inactive | inactive | inactive |  |  | 
4 | O=C(O)c1ccccc1NCCc1ccccc1 | inactive | inactive | inactive | inactive | inactive | inactive | inactive | inactive | inactive | inactive | inactive | inactive | inactive |  | inactive | inactive | inactive | inactive | inactive | 
5 | CCCC1C(CC)=CC(CC)=CN1c1ccccc1 (stereo not given) | inactive | inactive | inactive | inactive | inactive | inactive | 13.8 µM (active) |  |  | inactive | inactive | inactive | 48.6 µM (active) | inactive | inactive | inactive | inactive |  |  | 
6 | CC(=N\O)/C(C)=N/O | inactive | inactive | inactive | inactive | inactive | inactive | inactive |  | inactive | inactive | inactive | inactive | inactive | inactive | inactive | inactive | inactive |  |  | 
7 | O=S(=O)(c1ccccc1)c1ccc(Cl)cc1 | inactive | inactive | inactive | inactive | inactive | inactive | inactive | inactive | inactive | inactive | inactive | inactive | inactive | inactive | inactive | inactive | inactive |  |  | 
8 | CC(C)OCC1CO1 (stereo not given) | inactive | inactive | inactive | inactive | inactive | inactive | inactive | inactive | inactive | inactive | inactive | inactive | inactive | inactive | inactive | inactive |  |  | inactive | 
9 | CC(C)C(=O)O | inactive | inactive | inactive | inactive | inactive | inactive | inactive | inactive | inactive | inactive | inactive | inactive | inactive | inactive | inactive | inactive | inactive |  |  | 
10 | COC(=O)c1cc(Cl)ccc1NS(=O)(=O)C(F)(F)F | inactive | inactive | inactive | inactive | inactive | inactive | inactive | inactive | inactive | inactive |  | inactive | inactive | inactive | inactive | inactive | inactive | inactive |  | 
11 | CCCCCCCCCOC(C)=O | inactive | inactive | inactive | inactive | inactive | inactive | inactive | inactive | inactive | inactive | inactive | inactive | inactive | inactive | inactive | inactive | inactive |  | inactive | 
12 | CN1CCCN=C1/C=C/c1cccs1 | inactive | inactive | inactive | inactive | inactive | inactive | inactive | inactive | inactive | inactive |  | inactive | inactive | inactive | inactive | inactive | inactive |  |  | inactive
13 | Cc1cc(OI)c(C(C)C)cc1-c1cc(C(C)C)c(OI)cc1C | inactive | inactive | inactive | inactive | inactive | inactive | inactive | inactive | inactive | inactive | inactive | inactive | inactive | inactive | inactive | inactive | inactive |  |  | inactive
14 | CCCOC(=O)c1ccc(N)cc1 | inactive | inactive | inactive | inactive | inactive | inactive |  | inactive | inactive | inactive | inactive | inactive | inactive | inactive | inactive | inactive | inactive | inactive | inactive | inactive
15 | CCN(CC)CCNC(=O)c1ccc(NC(C)=O)cc1 | inactive | inactive | inactive | inactive | inactive | inactive | inactive | inactive | inactive | inactive | inactive | inactive | inactive | inactive | inactive | inactive | inactive | inactive | inactive | inactive

Source: PubChem BioAssay (Tox21)
